The list is not random: actives were taken first. Their share in the collection is about 3.6%.
Pf apPOL block: Pf-apPOL DNA polymerase inhibition. Recombinant Pf-apPOL, molecular beacon fluorescence, 1.5 h. inhibition, % at 10 µM. 210,000 compounds, 0.25% hits. AID 1794808
mHTT-CaM PPI inh: disrupts binding of mutant huntingtin to calmodulin; 190,000 compounds, 3.6% hits; AlphaScreen His-mHTT/GST-CaM binding, luminescence; inhibition, % at 15 µM; P42858;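 also: 0% = both proteins with DMSO and 100% = one protein alone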
An asterisk follows results filed as active; / = no result given. Rule as the data show it: active = inhibition above about 50%; inactive = the rest.

SMILES | Pf apPOL block | mHTT-CaM PPI inh
CCCN1C(=O)Cc2ccccc2C1C(=O)NC1CCCCCC1 (stereo not drawn) | -1 | -1
COc1ccccc1NC(=O)Nc1cccc2cccnc12 | -4 | -4
O=C(CSCc1ccc(F)cc1)N1CCC2(CC1)Nc1cc(F)ccc1-n1cccc12 | -1 | 100*
CC(NC(=O)CC1Sc2ccc(C(F)(F)F)cc2NC1=O)c1ccccc1 (stereo not drawn) | -7 | 5
Cc1ccc(N2CCC(NS(=O)(=O)c3cccc(F)c3)C2=O)cc1 (stereo not drawn) | 2 | -11
c1ccc(CNc2nc(-c3ccccc3)[n+](-c3ccccc3)s2)cc1 | -6 | 84*
CCCN(CCC)CCNC(=O)C1C2C=CC3(CN(Cc4cccs4)C(=O)C13)O2 (stereo not drawn) | -1 | 0
O=S(=O)(c1ccc(Cl)s1)N1CCCC1 | 13 | -4
CCN(CC(O)COCC12CC3CC(CC(C3)C1)C2)C1CCCCC1 (stereo not drawn) | 0 | -2
O=c1/c(=C/C=C/c2ccccc2)sc2nc(-c3cccs3)nn12 | 0 | 52*
CCNC(=O)c1ccc2c(c1)n(CC)c(=O)c1ccnn12 | -5 | -9
Cc1ccc(NCc2ccc(Cl)nc2)c(NCc2ccc(Cl)nc2)c1 | -4 | 54*
NNc1nc(N)c2c(n1)-c1ccccc1CC21CCCCC1 | -4 | 100*
COc1ccc(C2/C=C\CN(CC3CCCCC3)CC(=O)N2Cc2ccc(F)cc2)cc1 (stereo not drawn) | -3 | 34
Cc1cc(-c2ccccc2)nc2cc(C(=O)N3CCOCC3)nn12 | -2 | 5
O=C(CSc1ccccc1)N1CCOCC1 | -9 | -2
CC(=O)Nc1ccccc1NC(=O)Cc1ccc(Cl)cc1 | 95* | -1
Cc1ccc(NC(=O)N2CCn3cccc3C2Cc2ccccc2)cc1 (stereo not drawn) | -4 | 10
CCOC(=O)CCC(=O)Nc1nnc(-c2ccc(OC(F)(F)F)cc2)o1 | -10 | 47
COc1ccc(NC(=O)CC2CCC2)cc1 | 5 | -6
Cc1[nH]c2ccc(Cl)cc2c(=O)c1CN1CCCC1 | 0 | 0
Cc1ccc(C)c(-c2coc(-c3ccc(N)cc3)n2)c1 | -1 | 53*
CCNC(=O)C1Cc2ccccc2N2CCN(c3ccccc3OC)CC12 (stereo not drawn) | 1 | 9
Cc1nc2c(C(=O)NCCc3ccccc3Cl)c[nH]n2c(=O)c1Cl | -15 | 57*
COc1ccc(Cl)cc1S(=O)(=O)Nc1ccc2c(c1)NC(=O)C(C)(C)CO2 | -9 | 69*
SMILES | Pf apPOL block | mHTT-CaM PPI inh
Cc1ccc(Cl)cc1NC(=O)CC(NCCCOC(C)C)C(=O)O (stereo not drawn) | -7 | -10
Cc1ccc(NC(=O)c2csc(-c3ccc(C)n3C)n2)cc1 | -6 | 60*
Cc1ccc(NC(=O)c2ccc(NCCN)c([N+](=O)[O-])c2)cc1Cl | 0 | 54*
CCOc1cccc(CNc2nc3ccncc3n(C(C)C)c2=O)c1 | -3 | -6
CN(C)c1cccc(C(=O)NCC2(O)CCCC2)c1 | -3 | -14
Cc1ccccc1N1C(=O)NC(=O)/C(=C\c2cn(CC(=O)Nc3ccccc3)c3ccccc23)C1=O | 0 | 64*
Cn1c(SCC(=O)Nc2nccs2)nc2ccccc21 | 4 | -5
Cn1nc(C(=O)NCc2ccc(F)cc2)c2c1CCN(C(=O)COc1ccc(F)cc1)C2 | -9 | 81*
CC1(c2cccs2)CC(c2cccs2)=Nc2ccccc2N1 (stereo not drawn) | -2 | 25
Cc1cccc(N=Cc2cc(I)cc(I)c2O)c1 | -2 | 11
COc1ccc(N2CCN(C(=O)c3ccc(-c4cccnc4)nc3)CC2)cc1 | 1 | 3
Cc1cccc(C(=O)N2CCN(C(=O)c3cccc(C)c3)CC2)c1 | 0 | -11
CCCc1ccc(OCC(=O)c2ccc(O)cc2O)cc1 | -4 | 4
Cc1ccc(C2=NN(C(=O)CN3CCOCC3)C(c3ccc(F)cc3)C2)cc1 (stereo not drawn) | -6 | 28
COc1ccc(CC(=O)Nc2ccccc2)cc1OC | -6 | -2
Cc1[nH]c2ccccc2c1SCCNC(=O)c1cccc(Cl)c1 | -18 | 23
CCc1cnc2c(c1Nc1ccc3c(c1)OCCO3)c(=O)n(C)c(=O)n2C | -6 | 11
O=C(CSc1cn(Cc2ccc(F)cc2)c2ccccc12)N1CCCCCC1 | -8 | 70*
O=C(Nc1ccc(N2CCN(Cc3ccoc3)CC2)nc1)c1cccc(F)c1 | -2 | 6
O=C(Cn1cnc2c(-c3ccc(F)cc3)csc2c1=O)N1CCCc2ccccc21 | -3 | 1
CCOc1ccc(NC(=O)c2cccc3ccccc23)c([N+](=O)[O-])c1 | -2 | 63*
CCc1cc(-c2n[nH]c(C)c2-c2nc3ccccc3s2)c(O)cc1OC | -1 | 98*
O=C(O)CC(NCc1ccc(Cl)c([N+](=O)[O-])c1)c1cccs1 (stereo not drawn) | 34 | -6
N#CCC[C@H]1CC[C@]2(CCCN(Cc3ccc(Br)cc3)C2)O1 | -9 | 89*
COc1cc(OC)c2c(-c3ccccc3)cc(=O)oc2c1C(CC(=O)N1CCOCC1)c1ccc2c(c1)OCO2 (stereo not drawn) | -4 | 34
SMILES | Pf apPOL block | mHTT-CaM PPI inh
COc1cc(C(=O)Nc2ccc(OC(C)C)cc2)cc(OC)c1OC | -7 | 13
CN(C)CCNC(=O)c1cc2c(n1C)CCN(Cc1ccccc1)C2 | -3 | 5
CCCCC1(CC(=O)Nc2ccc(F)cc2)C(=O)N(c2ccccc2)N(c2ccccc2)C1=O | -1 | 98*
Cc1ccc(C)c(S(=O)(=O)N2CCCC(C)(C(=O)NCc3ccccc3)C2)c1 (stereo not drawn) | -4 | -4
Cc1cc(O)c2c(c1)OC(=Cc1cn(C)c3ccccc13)C2=O | -2 | 72*
N#CC1=C(N)Oc2n[nH]c(-c3ccc(Cl)c(Cl)c3)c2C1c1ccc(O)c(O)c1 (stereo not drawn) | 0 | 99*
O=C(Cc1csc(NC(=O)c2cnccn2)n1)NCCc1c[nH]c2ccccc12 | -24 | 53*
CCCC(C)C(=O)Nc1ccc(Cl)c(Cl)c1 (stereo not drawn) | -8 | -18
Cc1cccc(CNC(=O)c2ccc3c(c2)nc2n3CCC(C)C2)c1 (stereo not drawn) | -6 | -5
